The source of these data is PubChem BioAssay AID1851 (National Center for Advancing Translational Sciences (NCATS), 2009).

The campaign covered roughly 16,000 compounds. About 4,000 (25%) were called active. Inconclusive results (about 26%) are left out. These entries were drawn from the full list. Unmarked numbers belong to inactive results. The call rests on the fitted dose curve; in most records, active means well fitted curve in the direction sought with a large enough effect; inconclusive means small, poorly fitted or top-dose-only effect, or effect the other way; inactive means no such curve, though single readings can be large or run the other way.
On the % scale 0 is the no-effect control and ±100 the full control effect.

Cytochrome P450 2C9 (Homo sapiens), sequence (P11712 whole entry, looked up): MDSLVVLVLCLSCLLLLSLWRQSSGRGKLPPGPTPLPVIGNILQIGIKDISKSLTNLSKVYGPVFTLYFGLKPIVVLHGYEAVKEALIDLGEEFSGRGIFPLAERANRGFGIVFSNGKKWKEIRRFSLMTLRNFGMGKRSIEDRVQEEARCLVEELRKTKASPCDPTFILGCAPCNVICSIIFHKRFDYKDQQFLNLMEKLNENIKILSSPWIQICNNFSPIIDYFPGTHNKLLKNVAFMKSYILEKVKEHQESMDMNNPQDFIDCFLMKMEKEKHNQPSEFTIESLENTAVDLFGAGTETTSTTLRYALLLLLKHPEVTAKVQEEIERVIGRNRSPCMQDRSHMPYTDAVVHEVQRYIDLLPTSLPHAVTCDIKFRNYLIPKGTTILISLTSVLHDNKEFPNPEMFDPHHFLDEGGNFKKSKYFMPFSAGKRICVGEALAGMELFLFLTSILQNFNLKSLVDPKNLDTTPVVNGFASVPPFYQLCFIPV

This assay has as its target Cytochrome P450 2C9 (Homo sapiens) (UniProt P11712). Kind of assay: Cytochrome panel assay with activity outcomes. As to conditions: recombinant CYP, pro-luciferin dealkylation, luminescence, p450-cyp2c9; series mostly up to 57.1 µM; activity, negative = inhibition: at the top concentration.
One may read the AC50 as the concentration at which the activity in the assay is half-maximal. Consider `Cc1ccc(NC(=O)c2cc(N3C(=O)C4CC=CCC4C3=O)ccc2N2CCOCC2)cc1Cl` (configuration not stated), for which the AC50 is 11.2 µM (active). Regarding `COc1ccc(N2C(=O)CCC(C(=O)O)C2c2ccc(F)cc2)cc1` (configuration not stated), the “activity, negative = inhibition” value is -15.9%. Turning to `COc1ccc(C(Cl)=C(c2ccc(OC)cc2)c2ccc(OC)cc2)cc1`, the activity, negative = inhibition is 12.9% [at 25.6 µM]. Consider `CCN(CC)CC#CCC(C)(c1ccccc1)c1ccccc1`, for which the AC50 is 15.8 µM (active). With `COc1cc(N=C(N)N=C(N)N)c2ncccc2c1`, the activity, negative = inhibition is 8.03% [at 11.4 µM]. As to `N#C/C(=C/c1cccc(C(F)(F)F)c1)c1nc(CCN2C(=O)c3ccccc3C2=O)cs1`, the AC50 is 0.178 µM (active). Take `Cc1cccc(-n2ncc3c(Nc4c(C)n(C)n(-c5ccccc5)c4=O)ncnc32)c1`: the “activity, negative = inhibition” value was 9.11%. As to `Cc1cc(=O)[nH]c2c1c(C)nn2C1CCOC(C)(C)C1` (configuration not stated), the “activity, negative = inhibition” value was 26.1%. In the case of `COc1cc2c(cc1OC)[C@H](c1ccccc1)CN(C)CC2`, the “activity, negative = inhibition” value was -23.8%.

On to `CCCCCn1c(CN2CCCCC2C)nc2c1c(=O)n(C)c(=O)n2C` (configuration not stated), for which the AC50 was 15.8 µM (active). Turning to `COCCNc1ncnc2ccc(-c3cccc(OC)c3)cc12`, the activity, negative = inhibition was 26.2% [at 2.29 µM]. On to `COc1ccccc1C(=O)N1CCN(c2ccccn2)CC1`, for which the AC50 was 14.1 µM (active). On the same count and under the same terms, under `Fc1ccc(Cn2c(SCc3ccc(F)c(F)c3)nnc2C(F)(F)F)cc1` stands 15.8 µM (active). As for `CCOC(=O)Cn1c(-c2ccccc2)nc2ccccc2c1=O`, the concentration at half-maximal activity (AC50) is 2 µM (active). Consider `CC(=O)NN1C(=O)c2ccc(Oc3ccc([N+](=O)[O-])cc3)cc2C1=O`, for which the “activity, negative = inhibition” value is -23.4%. Same read-out and setting: next, `CCC(=O)NC(=S)Nc1ccc(NC(=O)COc2ccc(Cl)cc2Cl)cc1`: -19%. With `COc1cccc(Nc2nc(-c3ccc(O)cc3)cs2)c1`, the AC50 is 3.98 µM (active).

Take `Nc1nc(N)[n+]([O-])c(N)c1NCO`: the activity, negative = inhibition is 6.07% [at 11.4 µM].

As for `CC(CC(=O)O)CC(=O)Nc1ccc(S(N)(=O)=O)cc1` (configuration not stated), the “activity, negative = inhibition” value is -16.6%.

Turning to `CC(C(=O)NC1CCCC1)N(C(=O)c1snc(C(N)=O)c1N)c1ccc2c(c1)OCCO2` (configuration not stated), the AC50 was 12.6 µM (active).

`COc1ccc(NC(=O)N2CC3(CCN(C(=O)c4cccn4C)CC3)C2)cc1`: the “activity, negative = inhibition” value was -6.72%.

As to `Brc1ccc(-c2nnc(-c3ccccc3)c(N3CCSCC3)n2)cc1`, the AC50 is 10 µM (active). With `O=C(Nc1ncc(Cc2ccccc2)s1)C1COc2ccccc2O1` (configuration not stated), the AC50 was 6.31 µM (active). In the case of `CCCNC(=O)OC[C@H]1O[C@@H](CCO/N=C2/[C@H]3O[C@@H]3[C@@H](O)[C@H]3[C@H]2CCn2c(=O)n(-c4ccccc4)c(=O)n23)C=C[C@@H]1Oc1ccc(OC)cc1`, the activity, negative = inhibition is -24.3% [at 11.4 µM]. The same measure, in the same setting: next, `CCCCCCCCCCCCCCC[C@H](O)[C@H](N)CO`: -10.3%; `Oc1ccc2ccccc2c1C=NCc1c(O)ccc2ccccc12`: -2.74% [at 11.4 µM]; `CCC(Sc1ncccc1C(=O)O)C(=O)N1CCOCC1` (configuration not stated): -12%.

As to `N/C(=N\OC(=O)c1cc(-c2ccccc2)nc2ccccc12)c1ccc(Cl)cc1`, the AC50 is 3.98 µM (active). On to `CN1C(=O)C[C@H](c2ccccc2)C1=O`, for which the activity, negative = inhibition was -24.7% [at 25.6 µM]. As to `COCC(=O)N1CCC2(CCCN(Cc3ccccc3)C2)CC1`, the “activity, negative = inhibition” value was -0.418%. On the same count and under the same terms, under `CCN1C(=O)CC(N2CCN(CC(=O)NC(C)C)CC2)C1=O` (configuration not stated) stands 28.9%. As for `CC1=C(C(=O)O)N2C(=O)[C@@H](NC(=O)[C@@H](N)C3=CCC=CC3)[C@@H]2SC1`, the “activity, negative = inhibition” value is 11.2%.

Take `C[C@@H](C(=O)Cc1ccc2ccccc2c1)[C@@H]1C[C@@]1(C)[C@@H](NP(=O)(c1ccccc1)c1ccccc1)c1ccccc1`: the AC50 was 3.16 µM (active). For the compound `O=C(NC(=S)N(Cc1ccccc1)Cc1ccccc1)c1ccccc1F`, the AC50 was 0.891 µM (active).

In the case of `COCCNc1ncnc2ccc(-c3ccc(C(=O)N(C)C)cc3)cc12`, the activity, negative = inhibition was -1.35% [at 2.29 µM]. The same measure, in the same setting: next, `NC(N)=N[C@@H]1C(O)[C@H](N=C(N)N)[C@@H](O)C(O)[C@H]1O` (some centres not stated): 13.6% [at 11.4 µM]. Same read-out and setting: under `CO/N=C1/c2cc(OC)ccc2O[C@@H](c2cccc(OC)c2)[C@H]1O` stands -0.557% [at 11.4 µM]; under `C[N+](C)(C)CCCSc1nc2ccccc2[nH]1`, 3.61% [at 11.4 µM]; under `Cc1occc1C(=O)NNC(=O)c1ccc(F)cc1`, -15.1%. Consider `COC(=O)N1CCC2(CCN(C(=O)Nc3cccc(F)c3)CC2)CC1`, for which the AC50 result is “inactive”. For `CC(C)=CCC/C(C)=C/CO/N=C1/C[C@@H](O)[C@@H](O)[C@@H]2[C@@H]3C(=O)N(C(C)(C)C)C(=O)[C@H]3CC[C@@H]12`, the activity, negative = inhibition was -9.91% [at 11.4 µM].

Turning to `Cc1nn(C(C)C(=O)Nc2ccc(Cl)cn2)c(C)c1[N+](=O)[O-]` (configuration not stated), the concentration at half-maximal activity (AC50) is 14.1 µM (active).

For the compound `COc1cc(/C=N\Nc2nc3ccccc3[nH]2)cc(OC)c1OC`, the AC50 is 15.8 µM (active). For the compound `Cc1cc(N2CCOCC2)nc2ccc(Cc3ccc4nc(N5CCOCC5)cc(C)c4c3)cc12`, the half-maximal activity concentration (AC50) was 3.98 µM (active).

As to `CC(C)(C)CC(=O)NC(=S)N1CCCCCC1`, the “activity, negative = inhibition” value was -2.88%.

Regarding `CC(C)NC(=O)N1CCC2(CC1)CCN(S(C)(=O)=O)CC2`, the “activity, negative = inhibition” value was 9.5%. `CC(C)CCn1c(Oc2ccccc2Cl)nc2c1c(=O)n(C)c(=O)n2C`: the half-maximal activity concentration (AC50) was 1 µM (active). The same measure, in the same setting: under `COC(=O)[C@@]1(Cc2ccc(F)cc2)[C@H]2c3cc(C(=O)N4CCCC4)n(CCc4c[nH]c5ccc(OC)cc45)c3C[C@H]2CN1C(=O)c1ccccc1` stands 7.94 µM (active).

In the case of `CC(CC(=O)O)(CC(=O)O)c1ccccc1`, the activity, negative = inhibition was 13.9% [at 11.4 µM]. Consider `OC[C@@H](O)CNc1ncnc2ccccc12`, for which the activity, negative = inhibition was 23.8% [at 11.4 µM].

`COc1ccc(-n2c(=O)c(-c3cc(F)cc(F)c3)nc3cncnc32)cc1`: the “activity, negative = inhibition” value was 4.19%. As to `Cc1cc(C)c(S(=O)(=O)N2CCN(c3ccc([N+](=O)[O-])c(NCC4CCCO4)c3)CC2)c(C)c1` (configuration not stated), the AC50 is 2 µM (active).

In the case of `CCOc1ccc(-c2cc(CCCC(=O)Nc3cc(OC)ccc3OC)no2)cc1`, the concentration at half-maximal activity (AC50) was 2.24 µM (active). Turning to `CN1[C@@H](CC(=O)c2ccccc2)CCC[C@@H]1C[C@@H](O)c1ccccc1`, the AC50 entry is “inactive”.

Regarding `C[C@@H]1CN2[C@H](c3ccc(Br)cc3)[C@H](C)CC[C@H]2C(=O)O1`, the activity, negative = inhibition is -3.17% [at 11.4 µM]. Same read-out and setting: next, `Cn1ncc(Cl)c1C(=O)Nc1cccnc1`: -33.2%; `CCOC(=O)N/N=C/c1ccccc1F`: -7.31%. On to `C#CCCCCCCCCCCCCCCCC(=O)O`, for which the AC50 is 12.6 µM (active). For `CC(=O)NC1=NN(c2ccccc2)C(=O)C1`, the “activity, negative = inhibition” value was 9.39%. On the same count and under the same terms, under `OCC1CCCN(Cc2ccc(-c3ccccc3)cc2)C1` (configuration not stated) stands -14%. For `CC(=O)/C(=N\N=C(N)N)c1ccccc1`, the activity, negative = inhibition was 11.7% [at 11.4 µM]. `CCCc1nn(-c2ccccc2)c2c1C(c1cccs1)C(C#N)=C(N)O2` (configuration not stated): the AC50 was 4.47 µM (active). On the same count and under the same terms, under `CCOC(=O)c1cc(-c2ccc(Cl)cc2)nc2c1c(C)nn2CCC#N` stands 10 µM (active). Turning to `COc1ccc(-c2noc(N(C)CC(=O)Nc3cccc(C(F)(F)F)c3)n2)cc1`, the AC50 is 5.01 µM (active). The same measure, in the same setting: next, `CCNc1ncc2nc(CCc3ccccc3)c(=O)n(C)c2n1`: 12.6 µM (active). Turning to `Cc1ccc(CSC(N)=Nc2ccccc2)cc1C`, the activity, negative = inhibition is 7.44% [at 11.4 µM]. Consider `COC(=O)c1cc(/C=C/c2ccccc2)on1`, for which the “activity, negative = inhibition” value is -25.8%. On the same count and under the same terms, under `Cc1cc(=O)[nH]c2ccccc12` stands 25.9%. `COc1ccc(NC(=O)COC(=O)c2c3c(nc4ccccc24)CCCC3)cc1`: the AC50 was 7.08 µM (active). As for `Cc1cccc(NC(=S)Nc2ccc(Br)cc2)c1`, the “activity, negative = inhibition” value is -14.1%.

Regarding `CC(C)(C)NCC[C@@H](O)c1cc(C(F)(F)F)nc2c(C(F)(F)F)cccc12`, the activity, negative = inhibition was 3.88% [at 11.4 µM]. `CCOC(=O)N/N=C1/C[C@@H](O)[C@@H](O)[C@@H]2[C@@H]3C(=O)N(C4CCCCC4)C(=O)[C@H]3CC[C@H]12`: the activity, negative = inhibition was -8.52% [at 11.4 µM]. Take `COc1ccc(/C(O)=C2\C(=O)C(=O)N(c3cc(C)on3)C2c2ccc(OC)c(OC)c2)cc1OC` (configuration not stated): the “activity, negative = inhibition” value was -2.14%. Regarding `Nc1c(OCC(=O)O)ccc2cc(S(=O)(=O)O)ccc12`, the activity, negative = inhibition is -7.12% [at 11.4 µM].

`OCCCSCCO`: the activity, negative = inhibition was 11.5% [at 11.4 µM]. As for `CCCCN(C)CCCNC(=O)c1ccc(N2CCCC2=O)cc1`, the AC50 entry was “inactive”. `COCCn1c(=O)c(-c2ccc(OC)cc2)nc2cnc(Oc3cccc(Cl)c3)nc21`: the AC50 was 0.631 µM (active). `O=C(O)Cc1cc2ccccc2nc1C(=O)O`: the “activity, negative = inhibition” value was -9.23%. Take `COc1ccc(-c2csc(N3C(=N)SCC3=O)n2)cc1`: the AC50 was 3.55 µM (active). With `CN(C)[C@H]1C(=O)C(C(=O)NCN2CCCC2)=C(O)[C@]2(O)C(=O)C3=C(O)c4c(O)cccc4[C@](C)(O)[C@H]3C[C@H]12`, the activity, negative = inhibition was -10.5% [at 11.4 µM].

On to `CN(C)CCOC(=O)[C@@H](c1ccccc1)C1(O)CCCC1`, for which the activity, negative = inhibition was 0.789% [at 25.6 µM]. Still for that read-out and setting: under `Cc1ccc(CS(=O)(=O)CCC(=O)NCc2ccccn2)cc1` stands -25.1%.

Consider `CCOC(=O)c1ccc(-c2ccc(CO)o2)cc1`, for which the AC50 is 15.8 µM (active). For the compound `CC(C)C(O)(C#CCN1CCCC1)c1ccccc1` (configuration not stated), the “activity, negative = inhibition” value was -10.7%.

Turning to `O=C(NC(Cc1ccccc1)C(=O)O)/C(=C\c1ccco1)NC(=O)c1ccc(Br)cc1` (configuration not stated), the concentration at half-maximal activity (AC50) was 15.8 µM (active). For the compound `Cc1cc(C)n(C(=O)c2cc3c(s2)CCCC3)n1`, the half-maximal activity concentration (AC50) is 11.2 µM (active). As for `O=C(CCN1C(=O)c2ccccc2C1=O)Oc1ccc2ccccc2c1`, the “activity, negative = inhibition” value is -2.31%. As for `CN1CCc2cc(NC(=O)Nc3cccnc3)ccc21`, the “activity, negative = inhibition” value is -16.7%.

Turning to `O=c1c(-c2ccc(Cl)cc2)nc2cnc(N3CCNCC3)nc2n1Cc1ccc(F)cc1`, the concentration at half-maximal activity (AC50) is 25.1 µM (active).

Consider `C=CCNC(=O)c1cccn1-c1ccsc1C(=O)OC`, for which the “activity, negative = inhibition” value was 22.5%.

On to `CCCCCCCCCCCCCCCCCCOC[C@@H](COP(=O)([O-])OCC[N+](C)(C)C)OC`, for which the “activity, negative = inhibition” value is 11.6%. On the same count and under the same terms, under `CN(C)Cc1ccc(O)c(CN(C)C)n1` stands 7.12% [at 11.4 µM].

As for `O=c1c(-c2cccc(Cl)c2)nc2cncnc2n1-c1ccccc1`, the AC50 was 10 µM (active). As for `CC(=O)c1c(O)c(C)c(-c2ccccc2)n(-c2ccccc2)c1=O`, the half-maximal activity concentration (AC50) is 14.1 µM (active).

In the case of `O=C(c1ccncc1)N1CCC2(CCCN(Cc3ccncc3)C2)CC1`, the AC50 is 5.01 µM (active). For `CS(=O)(=O)N1CCC2(CCCN(C(=O)Nc3cccc(C#N)c3)C2)CC1`, the “activity, negative = inhibition” value is -4.46%. As for `c1ccc(CN2c3ccccc3-c3nc4ccccc4n3C2c2ccccn2)cc1` (configuration not stated), the AC50 was 7.94 µM (active).
